# Bioassay records (PubChem BioAssay)
# Shown are actives, neighbours in structure and some others; about 4% of the full set was active somewhere.
# TROY NFkB inh = TROY signaling inhibition; Q293 LMP1-TROYcd NF-kB luciferase reporter, 4 h; inhibition, % at 10 µM; hit rate 0.98% among 360,000;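 active = compounds whose plate-normalised and pattern-corrected inhibition of the luciferase reporter signal at the single screening dose is 50% or more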
# HIF-2a block = HIF-2a inhibition; AID 624352; hit rate 0.72% among 360,000; inhibition, % at 18.8 µM; 786-0 RCC cells HIF-2a reporter, luciferase luminescence, overnight;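 active = inhibition of the luminescence signal of 40% or more relative to plate controls, in a single-dose primary screen at 18.75 µM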
# Peg3 promoter = reduces Peg3 promoter-driven luciferase expression in HeLa | HeLa PEG-Prom luciferase reporter, luminescence, overnight | inhibition, % at 20 µM | hit rate 1.7% among 360,000;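 active = inhibition of at least 50% at 20 µM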
# KKLEB tox = reduces viability of KKLEB cystic fibrosis airway cells | KKLEB CF airway cells viability, ATPlite luminescence, overnight; stronger effect = lower value; cells stimulated with P. aeruginosa culture filtrate | activity change (cytotoxicity), % at 5 µM | hit rate 0.36% among 360,000;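 active = corrected activity change at or below -50% at 5 µM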
# TWEAK-Fn14 inh = TWEAK-Fn14 signaling inhibition | TWEAK-stimulated Fn14 reporter cells, luciferase luminescence, 8 h | inhibition, % at 10 µM | hit rate 2% among 360,000; in the data active = inhibition above about 50%
# CF NFkB inh = inhibitors of cystic fibrosis induced NF-kB; KKLEB NF-kB-GFP reporter, PAF-induced, GFP fluorescence overnight; inhibition, % at 5 µM; hit rate 0.86% among 360,000;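 active = at least 50% inhibition at 5 µM, scaled per plate between neutral and stimulator controls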;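 also: PAF is a Pseudomonas aeruginosa culture filtrate used as stimulus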
# A number is an active result; . = inactive; / = no result shown.
SMILES,TROY NFkB inh,HIF-2a block,Peg3 promoter,KKLEB tox,TWEAK-Fn14 inh,CF NFkB inh
COc1ccc(S(=O)(=O)N(C(=O)c2ccco2)c2cc3sc(=O)oc3c3ccccc23)cc1,.,.,.,.,.,71
COC(=O)c1ccc(/C=C/c2nc3ccccc3c(=O)[nH]2)cc1,.,.,.,.,.,.
COc1ccc(C(=O)NNc2ccccc2)cc1,.,.,.,.,.,.
CSc1ccc(S(=O)(=O)N2CCC(C(=O)NCCCn3ccnc3)CC2)cc1,.,.,.,.,83,.
Nc1ncn([C@H]2C[C@H](O)[C@@H](CO)O2)c(=O)n1,.,.,.,.,.,.
CCOc1ccc(Cl)cc1S(=O)(=O)n1nnc2ccccc21,.,.,.,.,.,.
CC(NCc1cccc(S(=O)(=O)N(C)C)c1)c1ccc(F)cc1 (configuration not stated),.,.,.,.,.,.
COC(=O)c1cn(-c2ccccc2)nc1-c1ccc(OC)cc1,.,.,.,.,.,.
O=C(Nc1cc(Cl)cc(Cl)c1)c1cccc(OC(F)F)c1,.,.,.,.,60,.
O=C(COC(=O)c1ccccn1)c1ccc([N+](=O)[O-])cc1,.,.,.,.,67.0,.
CCCCN(C(=O)c1ccccc1F)c1c(N)n(CCC)c(=O)[nH]c1=O,.,.,73,.,.,.
CC(C)C[C@H]1CN(CCCC[C@H]2CNC(=O)C(=O)N2CCC2CCCCC2)C(=O)C(=O)N1CCC1CCCCC1,.,.,/,/,.,/
O=C(COc1ncnc2ccccc12)NCCC1=CCCCC1,.,.,.,.,.,.
Cc1nc2ccccn2c1C(=O)N=Nc1c(O)n(CCC(C)C)c2ccccc12,.,.,107.1,.,68.6,.
CCOC(=O)[C@@H]1[C@H]2COc3cc(OC)ccc3[C@H]2N2C(=O)N(c3ccc(C(F)(F)F)cc3)C(=O)[C@]12C,.,.,.,.,74,.
Oc1[nH]c2ccccc2c1N=Nc1ccc(C(F)(F)F)cn1,.,.,.,.,.,.
Cc1nn(-c2ccccc2)c(C)c1/C=N/NC(=O)c1cc(-c2cccs2)[nH]n1,.,.,.,.,.,.
O=C1OCC2=C1C(c1ccc(F)cc1)c1cc3c(cc1N2)OCCO3 (configuration not stated),.,.,.,.,.,63.3
CC1(C)Cc2c(C#N)c(SCCOc3ccccc3)nc(N3CCOCC3)c2CO1,.,.,.,.,53,.
COc1ccc(C(=O)NC(=S)NNC(=O)c2ccccc2C)cc1,.,.,.,.,.,.
CC(=O)N1CCN(c2ccc(NC(=O)c3ccc4c(c3)OCCO4)cc2Cl)CC1,.,.,.,.,.,.
CCOC(=O)N1c2ccccc2Sc2ccccc21,.,.,.,.,.,.
CCN(c1ccccc1)S(=O)(=O)c1ccc(NC(=S)NC(=O)c2ccc(Br)o2)cc1,.,.,.,.,.,.
O=C(c1ccccc1F)N1CCN(c2ccc([N+](=O)[O-])c(NCc3cccnc3)c2)CC1,.,.,.,.,71.8,.
Clc1ccccc1OCc1nnc(-c2ccccc2Br)o1,.,.,.,.,.,.
SMILES,TROY NFkB inh,HIF-2a block,Peg3 promoter,KKLEB tox,TWEAK-Fn14 inh,CF NFkB inh
COc1ccc(N2CCN(C(=O)COC(=O)CNC(=O)c3ccc(Cl)cc3Cl)CC2)cc1,.,.,.,.,.,.
Cc1ccc(S(=O)(=O)N2CCCC(CCC(=O)NCc3ccccc3F)C2)s1 (configuration not stated),.,.,.,.,.,.
CCC(=O)Nc1cc2nn(-c3ccc(OC)cc3)nc2cc1C,57,.,.,.,70,.
Cc1cccc(NC(=O)CN2CCC(NC(=O)C3CCCCC3)CC2)c1C,.,.,.,.,.,.
C(=C\CSc1nnnn1-c1ccccc1)/CSc1nnnn1-c1ccccc1,.,.,.,.,.,.
COc1ccc([C@H]2C[C@@H](O)[C@H](n3cc(COC(=O)c4ccccc4)nn3)CN2CC2CCCCC2)cc1,.,.,52,.,.,.
O=C(O)CCN1/C(=C/C=Nc2ccccc2)Oc2ccccc21,.,.,.,.,.,.
CCCCCCNC(=O)CC(c1ccccc1)c1cc(Br)ccc1O (configuration not stated),55,.,.,.,.,.
CCN(CC)c1ccc(NC(=O)Cn2c(C(C)NC(=O)c3ccc(C)cc3)nc3ccccc32)cc1 (configuration not stated),.,.,99,.,.,.
Cc1ccc(NC(=O)CNc2cccc(S(=O)(=O)N3CCOCC3)c2)cc1F,.,.,.,.,.,.
COc1cccc(N=c2oc3ccccc3cc2-c2nc3ccccc3[nH]2)c1,.,.,.,.,74.6,.
COC1C(C)=C(C)C(=O)N1Cc1ccccc1 (configuration not stated),.,.,.,.,.,.
CN(Cc1c(C(=O)N/N=C/c2ccccc2O)nnn1-c1nonc1N)C1CCCCC1,.,.,58.9,.,.,.
COC(=O)[C@]12CCCCC=C1N(CCc1ccc(OC)c(OC)c1)C(=O)[C@H](CC(=O)NCc1cccc(C(F)(F)F)c1)C2,/,.,/,/,/,/
C=CCc1cccc2cc(C(=O)Nc3ccc(F)cc3)c(=O)oc12,.,.,.,.,.,.
COc1cccc(C(C#N)N2CCCCC2)c1O (configuration not stated),.,.,.,.,.,.
COC(=O)C1CCN(c2cc(=O)n(C3CCCCC3)c(=O)[nH]2)CC1,/,.,.,.,95,.
O=C(NCc1ccccc1)C(c1ccccc1)N(C(=O)c1csnn1)C1CC1 (configuration not stated),.,.,.,.,.,.
Cc1cccc(N2C(=O)C(Oc3ccc(Cl)cc3Cl)C2C=O)c1C (configuration not stated),.,.,69,.,.,.
COc1ccc(NC(=O)c2noc3c2CCC3)cc1,.,.,.,.,58,.
COC(=O)c1cnc(Nc2nc(C(N)Cc3ccc(OC)cc3)cs2)nc1C(F)(F)F (configuration not stated),.,.,.,.,.,.
COc1ccc(CCNC(=O)CCC(=O)n2ncc3cc(C)ccc32)cc1OC,.,.,.,.,.,.
O=C(NCCc1ccccc1)C1CC(=O)N(c2ccc3c(c2)OCCO3)C1 (configuration not stated),.,.,.,.,.,.
COc1ccc(/C=N/NC(=O)c2cccnc2)cc1CSc1nc2ccccc2s1,50,.,.,.,52,.
